This is an account of results in PubChem BioAssay (NCATS).

Molecules are shown by their SMILES. A number with no mark means an inactive call. Inconclusive results are not listed. Calls of active or inactive are those of the source. Unless noted, calls follow the shape of the dose curve; as a rule, active = well fitted curve in the direction sought with a large enough effect; inconclusive = small, poorly fitted or top-dose-only effect, or another doubt; inactive = no such curve, though single readings can be large; an effect the other way counts as inactive or inconclusive. A value given as a limit tells only on which side of the number the result lay.

Assay [1] in a line: AP1 Signaling Pathway (AID 357; active = well fitted curve in either direction with a large enough effect, not every such curve was filed as active;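 also: ME-180 reporter cells stimulated with EGF at its EC50 level; % is scaled to controls: 0 for no effect and ±100 for the full control effect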). The note with it: ME-180 AP-1-bla reporter, EGF-induced, beta-lactamase ratio, 5 h; at 7.69 µM (top of the series) unless noted. In a few lines:
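Titration-series screen for positive or negative modulators of EC50 EGF-induced signaling in ME-180 cells carrying an AP-1-driven beta-lactamase reporter. After 5 hours at 37 degrees Celsius, CCF4 460nm/530nm emission ratio gave %Activity; AC50 values derived.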

The target of assay [2] is Cytochrome P450 1A2 (Homo sapiens) (UniProt P05177). Kind of assay: p450-cyp1a2 (AID 410; calls by dose curve; also: potency is read from the fitted curve at half-maximal effect). Put shortly: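 20nM CYP1A2, 100uM Luciferin-ME (=Km), 100mM KPO4; cpd 10 min RT; +NADPH regen, 60 min RT; stop/detect 20 min; luminescence. Normalized to furafylline 57 uM = full inhibition.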
Assay [3] can be described thus: NFAT Signaling Pathway (AID 444; active = well fitted curve in either direction with a large enough effect, not every such curve was filed as active;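 also: carbachol stimulus at about its EC50 of 1 µM final; % is scaled to controls: 0 for no effect and ±100 for the full control effect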). To be noted: Jurkat NFAT-bla M1, carbachol, beta-lactamase ratio, 5 h; at 7.69 µM (top of the series) unless noted. In a few lines:
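Read-out: CCF4 FRET ratio (460 nm/530 nm) after 1 h RT dye loading, used for %activity and AC50 from titration series. Cells: Jurkat NFAT-β-lactamase/M1 line, treated with compound plus 1 uM carbachol for 5 h, 37 °C.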

The nature of assay [4]: Stat Signaling Pathway (AID 446; active = well fitted curve in either direction with a large enough effect, not every such curve was filed as active;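 also: ME-180 cervical cancer cells given 40 pM IL-6 alongside compound; SIE-controlled beta-lactamase reporter measured as 460/530 nm FRET emission ratio; % is scaled to controls: 0 for no effect and ±100 for the full control effect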). The note with it: ME-180 (cervical carcinoma) SIE beta-lactamase reporter, IL-6 stimulated, 5 h; at 7.69 µM (top of the series) unless noted. In a few lines: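 FRET read-out (405 nm excitation, 460/530 nm emission) of a beta-lactamase reporter under a STAT-inducible element in ME-180 cervical carcinoma cells. Cells with compound receive 40 pM IL-6 for 5 h. Values are normalised to AC90 stimulation and AC90 JAK-inhibitor controls.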

Assay [5] deals with Glucocorticoid receptor (Homo sapiens) (UniProt P04150). The assay can be described thus: GR-GFP Redistribution (AID 450;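 active = compounds whose dose series gives a full or clear partial fitted curve of increased nuclear translocation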; also: potency is read from the fitted curve at half-maximal effect). To be noted: U2OS GR-GFP nuclear translocation, laser cytometry, 2 h.
Assay [6] shares this target. The assay can be described thus: GR-EFC Redistribution (AID 451; calls by dose curve; also: potency is read from the fitted curve at half-maximal effect). The note with it: CHO-K1 GR-EFC translocation, beta-gal luminescence, 2 h. Put shortly: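 Translocation of GR-ED fusion to nuclear EA restores b-gal, read by luminescence after 1 h room-temperature detection. Engineered CHO-K1 biosensor cells, 1,000/well, exposed 2 h at 37 C to titrations up to 46 uM final.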

For assay [7], the target named is 3',5'-cyclic-AMP phosphodiesterase 4B (Homo sapiens) (UniProt Q07343). The assay can be described thus: qHTS Assay for Inhibitors of PDE-IV (AID 607; active = well fitted activation curve with a large enough effect in the main read-out, with a control signal flat, not every such curve was filed as active; also: % of control where 0% means no effect). In a few lines: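 Cell-based read-out of cAMP via a modified cyclic nucleotide-gated channel and membrane potential dye (535/590 nm) in HEK293 cells expressing PDE4 endogenously. Compounds tested up to 22.9 uM final; 100 uM RO 20-1724 reference.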

The target in assay [8] is Cytochrome P450 2C9 (Homo sapiens) (UniProt P11712). Kind of assay: qHTS Assay for Inhibitors and Substrates of Cytochrome P450 2C9 (AID 883). Also: % is scaled to controls: 0 for no effect and ±100 for the full control effect; nearly all actives have a fitted effect of over 60% in size. Put shortly: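 Turnover of Luciferin-H (100uM, KM) by 10nM human CYP2C9 was measured over 60 min at 37C with NADPH regeneration; inhibitors and some substrates reduce luminescence. Data normalized to sulphaphenazole 57uM.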
Assay [9] addresses Cytochrome P450 2C19 (Homo sapiens) (UniProt P33261). The assay can be described thus: qHTS Assay for Inhibitors and Substrates of Cytochrome P450 2C19 (AID 899). Also: nearly all actives have a fitted effect of over 60% in size. Also: potency is read from the fitted curve at half-maximal effect. In a few lines:
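Reactions contain 5nM enzyme, 10uM Luciferin-H EGE (KM) and 50mM KPO4; compound preincubates 10 min at 37C, NADPH regeneration starts turnover for 60 min. Luminescence after detection reagent gives activity.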

Assay [10] addresses Guanine nucleotide-binding protein G(i) subunit alpha-1 (Homo sapiens) (UniProt P63096). Kind of assay: qHTS Assay for Inhibitors of RGS12 GoLoco Motif Activity (Green Fluorophore) (AID 879).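 Also: 0% = labeled peptide with Gαi1 and full inhibition = labeled peptide alone without protein; negative values mean loss of peptide binding seen as reduced polarization.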 In a few lines:
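A drop in FITC polarization marked displacement of the FITC-tagged RGS12 GoLoco peptide (10 nM) from Gαi1 (50 nM). Compounds were incubated 10 min at room temperature in Tris pH 7.5 buffer containing 150 mM NaCl, 0.1 mM GDP and 0.05% NP40; unlabeled peptide titration served as control.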

A short description of assay [11]: qHTS Assay for Identification of Small Molecule Antagonists for NFkB Signaling Pathway (AID 895; active = well fitted inhibition curve with a large enough effect in the signal ratio, with a control signal flat, not every such curve was filed as active; the % refers to the signal ratio; also: % is scaled to controls: 0 for no effect and ±100 for the full control effect). Put shortly: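 Beta-lactamase reporter read-out (460 and 530 nm emission ratio, 405 nm excitation, 2 hrs substrate loading RT) after 5 hr stimulation with 10 pM TNF alpha in compound-treated NFkB-bla ME-180 cells in low-serum medium.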
Assay [12] in a line: qHTS Assay for Identification of Small Molecule Agonists for Thrombopoietin (TPO) Signaling Pathway (AID 917). Also: % is scaled to controls: 0 for no effect and ±100 for the full control effect. Put shortly: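 Ba/F3 (mouse) + hTPO receptor + GpIIb-promoter luciferase; IL-3 withdrawn overnight; compound + 26 pM TPO (EC50), 24 hrs, 37 C, 5% CO2; Steadylite luminescence, 10 min RT.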
In assay [13] the target is Pyruvate kinase (Leishmania mexicana) (UniProt Q27686). Kind of assay: qHTS Validation Assay for Inhibitors of Leishmania Mexicana Pyruvate Kinase (AID 945).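 Also: 0% = DMSO only neutral control wells.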 Put shortly: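 Compounds are tested as eight-point concentration series. Reactions contain 0.2 nM LmPYK E451W, 0.5 mM PEP, 0.1 mM ADP, 7 mM MgCl2 and 50 mM KCl at pH 7.2, run 1 h at room temperature, then read by PKLight luminescence.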

Assay [14] has as its target Pyruvate kinase PKM (Homo sapiens) (UniProt P14618). Kind of assay: qHTS Assay for Activators of Human Muscle Pyruvate Kinase (AID 954; active = well fitted curve in the direction sought with a large enough effect, not every such curve was filed as active;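 also: 0% = uninhibited enzyme and -100% = no enzyme or full thiadiazolimine inhibition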). Put shortly: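 ATP production by PKM2 detected via luciferase luminescence after 1 h room-temperature reaction (0.1 nM enzyme, PEP at Km 0.5 mM, ADP 0.1 mM, pH 7.2 imidazole buffer). Inhibition scaled to no-enzyme control; activation referenced to 0.3 nM enzyme wells.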

For assay [15], the target named is Alpha-galactosidase A (Homo sapiens) (UniProt P06280). Kind of assay: Counterscreen for Glucocerebrosidase Inhibitors: qHTS Assay for Human alpha-Galactosidase at pH 4.5 (AID 992). Also: 0% is about no effect. In a few lines: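 Fluorogenic 1536-well qHTS at pH 4.5 (citrate, Tween-20): 2 nM enzyme, 80 uM 4-MU-alpha-galactoside, 20 min room temperature, NaOH/glycine stop. Titration 0.7 nM to 77 uM, data normalized to no-enzyme and full-activity controls, Hill-fitted AC50.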

The target of assay [16] is alpha-glucosidase (Oryza sativa, rice) (UniProt Q653V4). Kind of assay: Counterscreen for Glucocerebrosidase Inhibitors: qHTS Assay for Rice alpha-Glucosidase at pH 5.0 (AID 997).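 Also: 0% = full activity with enzyme and -100% = basal without enzyme.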 In a few lines:
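Endpoint fluorogenic assay at pH 5.0: compounds (0.7 nM to 77 uM) titrated against 4 nM rice enzyme and 400 uM 4-MU-alpha-glucoside for 20 min at room temperature; NaOH/glycine stop, read ex 365/em 440 nm, Hill-fitted AC50.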

For assay [17], the target named is Mitogen-activated protein kinase 10 (Mus musculus) (UniProt Q61831). The assay can be described thus: JNK3 AlphaScreen Assay (AID 530; active = well fitted curve in either direction with a large enough effect, not every such curve was filed as active). In a few lines: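 Kinase buffer: 20 mM Tris-HCl pH 7.6, 10 mM MgCl2, 1 mM DTT, 0.1 mM Na3VO4, 0.01% Tween-20; ATP 10 uM. Substrate biotin-GST-cJun(1-79), enzyme from activated HepG2 lysates. Detection by Ser73 phospho-antibody AlphaScreen.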

For assay [18], the target named is Muscarinic acetylcholine receptor M1 (Rattus norvegicus) (UniProt P08482). Kind of assay: qHTS Assay for Antagonists of Acetylcholine Muscarinic M1 Receptor: Measurement of IP-One Response (AID 944). Also: nearly all actives have a fitted effect of over 75% in size. In a few lines: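 Read-out: HTRF competition between d2-IP1 and Eu-cryptate anti-IP1 antibody, emission 620 and 665 nm. Stimulus was carbachol, EC80 (200 nM), for 30 min in M1-CHO cells (rat receptor), after 10 min compound pre-treatment.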

Assay [19] addresses Cytochrome P450 3A4 (Homo sapiens) (UniProt P08684). The assay can be described thus: qHTS Assay for Activators of Cytochrome P450 3A4 (AID 885). Also: nearly all actives have a fitted effect of over 65% in size. In a few lines: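 Luminescent readout of luciferin formed from 25 uM Luciferin-PPXE (KM level) by 20 nM CYP3A4 in 200 mM KPO4, with 60 min NADPH-driven reaction at room temperature after 10 min compound exposure. Ketoconazole (57 uM) defined 100% inhibition.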

Assay [20] addresses Cytochrome P450 2D6 (Homo sapiens) (UniProt P10635). The assay can be described thus: qHTS Assay for Inhibitors and Substrates of Cytochrome P450 2D6 (AID 891).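 Also: luciferin methyl ether substrate demethylated by CYP2D6 with NADPH regeneration; % is scaled to controls: 0 for no effect and ±100 for the full control effect; nearly all actives have a fitted effect of over 60% in size.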 Put shortly:
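Luminescent read-out of luciferin formed by 5 nM human CYP2D6 demethylating 30 uM Luciferin-ME EGE (Km level) over 60 min at room temperature after NADPH regeneration addition. Data normalized to full inhibition by 1.43 uM quinidine.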

Pyruvate kinase (Leishmania mexicana), sequence (Q27686 2-499 E452W): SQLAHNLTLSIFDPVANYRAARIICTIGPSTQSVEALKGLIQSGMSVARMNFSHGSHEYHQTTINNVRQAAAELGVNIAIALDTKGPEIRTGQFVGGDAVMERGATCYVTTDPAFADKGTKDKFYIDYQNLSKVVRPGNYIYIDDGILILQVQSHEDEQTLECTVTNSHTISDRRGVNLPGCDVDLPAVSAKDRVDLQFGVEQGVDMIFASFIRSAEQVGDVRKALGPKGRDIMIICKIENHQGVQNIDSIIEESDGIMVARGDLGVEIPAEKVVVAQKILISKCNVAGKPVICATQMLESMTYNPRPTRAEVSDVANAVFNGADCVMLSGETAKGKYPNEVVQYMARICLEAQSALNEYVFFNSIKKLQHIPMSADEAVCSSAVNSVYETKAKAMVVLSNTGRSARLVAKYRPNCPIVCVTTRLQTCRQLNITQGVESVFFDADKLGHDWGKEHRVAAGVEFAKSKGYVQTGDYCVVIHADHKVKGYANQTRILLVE
Muscarinic acetylcholine receptor M1 (Rattus norvegicus), sequence (P08482 whole entry, looked up): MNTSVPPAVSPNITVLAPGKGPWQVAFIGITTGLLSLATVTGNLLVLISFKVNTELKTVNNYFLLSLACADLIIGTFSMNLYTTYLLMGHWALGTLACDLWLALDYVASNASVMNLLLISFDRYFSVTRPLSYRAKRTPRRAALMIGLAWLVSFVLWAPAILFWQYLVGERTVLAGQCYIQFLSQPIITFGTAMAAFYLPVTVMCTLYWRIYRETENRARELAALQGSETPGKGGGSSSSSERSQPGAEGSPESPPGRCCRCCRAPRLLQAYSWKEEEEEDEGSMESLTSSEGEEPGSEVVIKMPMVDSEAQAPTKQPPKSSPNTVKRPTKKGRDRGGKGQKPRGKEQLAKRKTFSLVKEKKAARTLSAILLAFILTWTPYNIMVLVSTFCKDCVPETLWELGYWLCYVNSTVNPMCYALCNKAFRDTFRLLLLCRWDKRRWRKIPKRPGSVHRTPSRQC
Glucocorticoid receptor (Homo sapiens), sequence (P04150 whole entry, looked up, the tested form may be a part): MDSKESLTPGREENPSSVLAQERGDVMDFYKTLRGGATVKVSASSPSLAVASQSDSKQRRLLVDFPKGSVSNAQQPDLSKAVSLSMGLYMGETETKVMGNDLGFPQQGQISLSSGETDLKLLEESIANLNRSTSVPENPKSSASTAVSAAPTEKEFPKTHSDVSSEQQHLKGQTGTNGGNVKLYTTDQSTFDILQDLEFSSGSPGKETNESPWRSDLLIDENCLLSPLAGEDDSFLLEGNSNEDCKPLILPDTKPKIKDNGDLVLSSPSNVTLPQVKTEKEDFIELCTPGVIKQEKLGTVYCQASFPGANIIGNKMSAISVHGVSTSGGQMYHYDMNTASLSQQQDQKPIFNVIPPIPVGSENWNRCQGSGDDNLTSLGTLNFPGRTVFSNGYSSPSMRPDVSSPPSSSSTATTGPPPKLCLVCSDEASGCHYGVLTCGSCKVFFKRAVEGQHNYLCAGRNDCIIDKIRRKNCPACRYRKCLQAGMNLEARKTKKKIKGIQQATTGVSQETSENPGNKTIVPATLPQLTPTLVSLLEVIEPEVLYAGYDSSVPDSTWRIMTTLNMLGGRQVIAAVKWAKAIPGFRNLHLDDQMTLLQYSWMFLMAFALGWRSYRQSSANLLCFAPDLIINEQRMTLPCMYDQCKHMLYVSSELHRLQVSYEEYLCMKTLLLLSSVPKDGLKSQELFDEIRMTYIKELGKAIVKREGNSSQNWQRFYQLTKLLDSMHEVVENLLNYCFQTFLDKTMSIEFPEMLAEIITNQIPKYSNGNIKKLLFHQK
Cytochrome P450 1A2 (Homo sapiens), sequence (P05177 whole entry, looked up): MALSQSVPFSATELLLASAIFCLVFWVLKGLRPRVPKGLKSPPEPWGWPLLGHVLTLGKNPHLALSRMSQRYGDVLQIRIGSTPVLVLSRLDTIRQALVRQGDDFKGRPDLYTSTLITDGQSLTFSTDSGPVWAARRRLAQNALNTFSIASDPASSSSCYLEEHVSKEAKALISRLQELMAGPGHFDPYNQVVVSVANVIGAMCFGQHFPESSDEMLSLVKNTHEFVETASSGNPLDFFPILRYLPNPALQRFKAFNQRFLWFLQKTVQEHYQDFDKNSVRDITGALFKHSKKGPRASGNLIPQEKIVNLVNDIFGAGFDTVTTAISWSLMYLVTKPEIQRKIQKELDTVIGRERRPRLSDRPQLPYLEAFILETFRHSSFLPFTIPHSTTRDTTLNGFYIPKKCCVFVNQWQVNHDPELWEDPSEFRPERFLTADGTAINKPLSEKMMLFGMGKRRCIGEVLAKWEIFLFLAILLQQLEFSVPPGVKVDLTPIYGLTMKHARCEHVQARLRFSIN
Alpha-galactosidase A (Homo sapiens), sequence (P06280 whole entry, looked up): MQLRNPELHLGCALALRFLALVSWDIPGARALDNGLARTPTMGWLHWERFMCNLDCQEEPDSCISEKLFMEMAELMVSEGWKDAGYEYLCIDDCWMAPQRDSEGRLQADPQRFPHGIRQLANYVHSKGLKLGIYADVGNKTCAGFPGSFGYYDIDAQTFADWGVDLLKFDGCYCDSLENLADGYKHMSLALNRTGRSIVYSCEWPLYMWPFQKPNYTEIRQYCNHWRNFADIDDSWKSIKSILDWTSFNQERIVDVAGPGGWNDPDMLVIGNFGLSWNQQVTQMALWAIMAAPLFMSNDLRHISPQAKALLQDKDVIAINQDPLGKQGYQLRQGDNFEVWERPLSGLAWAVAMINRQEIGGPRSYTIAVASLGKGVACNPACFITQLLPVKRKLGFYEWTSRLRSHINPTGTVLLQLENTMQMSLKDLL
Guanine nucleotide-binding protein G(i) subunit alpha-1 (Homo sapiens), sequence (P63096 whole entry, looked up): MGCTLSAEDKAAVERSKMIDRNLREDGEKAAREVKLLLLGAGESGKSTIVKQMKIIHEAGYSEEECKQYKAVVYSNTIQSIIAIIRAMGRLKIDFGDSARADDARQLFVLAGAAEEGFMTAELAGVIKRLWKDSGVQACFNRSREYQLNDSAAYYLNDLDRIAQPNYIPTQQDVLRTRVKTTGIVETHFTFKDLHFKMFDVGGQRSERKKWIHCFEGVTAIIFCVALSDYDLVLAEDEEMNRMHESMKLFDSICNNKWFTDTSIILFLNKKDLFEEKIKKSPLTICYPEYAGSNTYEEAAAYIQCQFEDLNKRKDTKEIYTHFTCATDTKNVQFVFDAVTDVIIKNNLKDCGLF
3',5'-cyclic-AMP phosphodiesterase 4B (Homo sapiens), sequence (Q07343 whole entry, looked up): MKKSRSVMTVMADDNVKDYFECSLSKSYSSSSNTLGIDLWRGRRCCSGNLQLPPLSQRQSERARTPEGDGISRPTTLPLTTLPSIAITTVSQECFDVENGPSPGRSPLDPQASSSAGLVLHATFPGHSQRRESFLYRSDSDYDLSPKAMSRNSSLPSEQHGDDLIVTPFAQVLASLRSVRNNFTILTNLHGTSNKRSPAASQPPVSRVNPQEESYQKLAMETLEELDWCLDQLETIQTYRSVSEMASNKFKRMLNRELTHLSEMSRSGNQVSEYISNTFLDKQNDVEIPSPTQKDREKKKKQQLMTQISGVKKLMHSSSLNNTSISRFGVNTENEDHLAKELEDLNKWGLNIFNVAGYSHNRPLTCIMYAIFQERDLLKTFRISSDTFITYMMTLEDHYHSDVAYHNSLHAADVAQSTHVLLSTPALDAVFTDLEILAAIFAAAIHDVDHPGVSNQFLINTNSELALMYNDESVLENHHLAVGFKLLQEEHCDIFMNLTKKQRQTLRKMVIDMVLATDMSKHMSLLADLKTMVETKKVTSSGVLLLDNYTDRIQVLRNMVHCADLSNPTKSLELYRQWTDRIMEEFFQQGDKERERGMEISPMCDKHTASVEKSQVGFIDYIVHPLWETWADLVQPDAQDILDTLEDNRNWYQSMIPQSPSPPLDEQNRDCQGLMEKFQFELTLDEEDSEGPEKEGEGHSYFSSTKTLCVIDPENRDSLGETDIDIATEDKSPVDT
Pyruvate kinase PKM (Homo sapiens), sequence (P14618 whole entry, looked up): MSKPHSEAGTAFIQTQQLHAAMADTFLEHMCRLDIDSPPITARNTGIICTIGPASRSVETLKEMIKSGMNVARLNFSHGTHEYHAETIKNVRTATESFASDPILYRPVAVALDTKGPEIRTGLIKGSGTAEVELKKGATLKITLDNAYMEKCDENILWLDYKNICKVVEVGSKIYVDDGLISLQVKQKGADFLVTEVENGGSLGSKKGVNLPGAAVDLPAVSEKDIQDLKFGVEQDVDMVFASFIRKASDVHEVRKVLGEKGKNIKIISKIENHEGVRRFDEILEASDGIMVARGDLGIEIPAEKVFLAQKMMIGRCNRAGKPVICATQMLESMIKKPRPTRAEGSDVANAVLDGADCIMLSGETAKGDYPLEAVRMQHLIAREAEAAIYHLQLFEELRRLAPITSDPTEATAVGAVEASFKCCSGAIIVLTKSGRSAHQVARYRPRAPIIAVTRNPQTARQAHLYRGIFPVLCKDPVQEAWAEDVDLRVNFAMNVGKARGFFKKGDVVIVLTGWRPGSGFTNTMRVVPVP
Cytochrome P450 2C19 (Homo sapiens), sequence (P33261 whole entry, looked up): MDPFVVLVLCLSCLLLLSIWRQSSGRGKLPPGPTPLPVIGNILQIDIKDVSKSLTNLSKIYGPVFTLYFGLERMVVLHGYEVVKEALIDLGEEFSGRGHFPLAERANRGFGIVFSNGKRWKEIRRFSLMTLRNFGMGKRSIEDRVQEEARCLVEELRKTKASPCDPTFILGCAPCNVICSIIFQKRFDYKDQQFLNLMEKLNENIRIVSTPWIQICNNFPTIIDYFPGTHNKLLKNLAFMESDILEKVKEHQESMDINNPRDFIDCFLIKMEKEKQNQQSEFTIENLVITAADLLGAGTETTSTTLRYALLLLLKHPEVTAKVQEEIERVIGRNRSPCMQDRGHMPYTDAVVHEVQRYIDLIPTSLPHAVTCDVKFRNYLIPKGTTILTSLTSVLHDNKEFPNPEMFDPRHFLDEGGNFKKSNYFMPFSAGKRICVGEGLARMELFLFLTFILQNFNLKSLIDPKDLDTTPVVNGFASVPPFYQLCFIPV

For `CCCCCCCCCCCCC/C=C\[C@H](O)[C@H](N)CO`, the activity change, negative = inhibition in assay [1] is 27.4% [at 38 µM]; in [3], 1.11% [at 38 µM]. In addition, the results for the Potency in assay [2], in [5] and in assay [6] were 31.6 µM (active), over 46 µM and over 46 µM, respectively. Further, in assay [4], the activity, negative = inhibition is -6.68% [at 38 µM]. The Potency result in assay [7], in assay [8] and in assay [9] was “inactive” throughout.
For the molecule `N[C@@H]1C=CC=C(C(=O)O)C1`, the activity change, negative = inhibition is -1.23% [at 38 µM] in assay [1] and 5.33% [at 38 µM] in [3]. Besides, the Potency result in [2], in assay [7], in assay [11] and in [16] was “inactive” throughout. Also, in assay [4], the activity, negative = inhibition is 16.2% [at 38 µM]. The Potency in assay [5] and in assay [6] was over 46 µM throughout. The result in [10], in [12], in assay [13], in assay [14] and in assay [15] was inactive.
Consider `C[C@H](N)C(=O)OC(C)(C)Cc1ccc(Cl)cc1`, for which the activity change, negative = inhibition in assay [1] is 9.46% [at 38 µM]; in assay [3], 18.9% [at 38 µM]. The Potency is 0.631 µM (active) in assay [2] and 3.98 µM (active) in assay [9]. For the same molecule, the activity, negative = inhibition in [4] was 24.9% [at 38 µM]. The Potency entry in assay [17], in assay [7] and in assay [18] was “inactive” in each case. In addition, the molecule was classed as inactive in assay [10], in assay [12], in [13], in assay [14] and in assay [15].
For `C=C[C@@]1(C)CC(=O)[C@@]2(O)[C@@]3(C)[C@H](O)CCC(C)(C)[C@@H]3[C@H](O)[C@H](OC(C)=O)[C@]2(C)O1`, the activity change, negative = inhibition in [1] is -15.8% [at 38 µM]; in [3], 5.97% [at 38 µM]. The Potency result in assay [2], in assay [19], in [20], in assay [18] and in assay [16] was “inactive” each time. For the same molecule, the activity, negative = inhibition in [4] is 9.83% [at 38 µM]. In addition, the Potency in [5] and in assay [6] was over 46 µM each time. The call in assay [10], in assay [12], in assay [14] and in assay [15] was inactive.
Consider `CO/N=C(\C(=O)N[C@@H]1C(=O)N2C(C(=O)[O-])=C(C[N+]3(C)CCCC3)CS[C@@H]12)c1csc(N)n1`, for which the activity change, negative = inhibition in assay [1] is 2.79% [at 17.2 µM]; in assay [3], -16.9% [at 17.2 µM]. For the same molecule, the Potency entry in [2], in assay [17] and in assay [7] was “inactive” each time. Besides, in [4], the activity, negative = inhibition was 11.5% [at 17.2 µM].
As for `CC(C)[C@H]1C(=O)C(C(N)=O)=C(O)[C@]2(O)C(=O)C3=C(O)c4c(O)ccc(N(C)C)c4C[C@H]3C[C@@H]12`, the activity change, negative = inhibition in assay [1] is 0.478% [at 38 µM]; in assay [3], 8.64% [at 38 µM]. Further, the Potency entry in assay [2], in assay [7], in assay [11] and in assay [18] was “inactive” in each case. Besides, in [4], the activity, negative = inhibition was 1.38% [at 38 µM]. Besides, the Potency in assay [5] and in [6] was over 46 µM in each case. Also, the result in [10], in [13], in [14] and in [15] was inactive.
